Compound activity from PubChem.
Shown are actives, neighbours in structure and some others; about 4% of the full set was active somewhere.
Wnt bcat act: Wnt/beta-catenin pathway activators, primary screen, cell-based, plate reader, single point; actives 1.2% (n = 300,000); Wnt/beta-catenin reporter cell assay, activator; activation, % at 9.35 µM; AID 743398, 2014; in the data active means activation above about 30%, passing the limit was not always enough;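 further: 0% = neutral control wells and 100% = positive control wells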
MITF TRPM1 HTS: activators of MITF-driven TRPM1 promoter reporter, primary screen, cell-based, SK-MEL-5, luciferase, single point; SK-MEL-5 TRPM1-promoter luciferase, 24 h; % of positive control, neutral wells = 0; activation, % at 12.5 µM; actives 0.75% (n = 300,000); AID 588334, 2011;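 active means mean activation of at least 80% with every replicate also reaching 80%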;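 further: 0% = neutral control wells and 100% = parthenolide positive control wells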
EBV LMP1 NFkB: EBV LMP1-driven NF-kappaB luciferase reporter inhibitors, primary screen, cell-based, luminescence, single point. LMP1-induced NF-kappaB luciferase reporter cells. actives 0.69% (n = 350,000). inhibition, % at 12.5 µM; in the data active means inhibition above about 41%;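 further: 0% = neutral control wells and 100% = reference inhibitor control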
Statin myotox sup: suppressors of statin myotoxicity in C2C12 myotubes, primary screen, cell-based, single point, plate reader. C2C12 myotubes + simvastatin, ATP luminescence, 48 h; scaled: DMSO 0, geranylgeraniol control 100. rescue of ATP level, % at 7.49 µM. actives 0.78% (n = 330,000). AID 602340, 2012;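 active means mean ATP rescue above about 67%, or every replicate alone reaching that limit, limit read from the data, passing the limit was not always enough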;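 further: myotubes were challenged with 10 µM simvastatin during compound exposure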
esBAF inh: Bmi1 luciferase reporter increase in mESCs, primary screen, esBAF inhibitor project, mouse ES cells, Bmi1 luciferase knock-in, single point. 24 h; 100% = twice the neutral-well signal. reporter increase, % at 12.5 µM. actives 2% (n = 350,000); in the data active means activation above about 40%;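 further: 0% = median of the plate's neutral control wells and 100% = double that signal; a rise in the Bmi1 reporter signal indicates esBAF inhibition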
TRPM1 prom inh: inhibitors of MITF-dependent TRPM1 promoter reporter, primary screen, cell-based, SK-MEL-5, single point, luciferase. AID 488899, 2010. SK-MEL-5 TRPM1 promoter luciferase, 24 h. actives 0.83% (n = 330,000). inhibition, % at 12.5 µM;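 active means mean inhibition across replicates of 60% or more, whatever share of single replicates reaches that level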
The depositor's hits bear a star; / = no result given.

SMILES	Wnt bcat act	MITF TRPM1 HTS	EBV LMP1 NFkB	Statin myotox sup	esBAF inh	TRPM1 prom inh
Cn1cccc1/C=C1\C(=O)NC(=O)N(Cc2ccco2)C1=O	-6	14	6	/	/	-13
CC1=CC(C)CC(C)OC(=O)CC(c2ccc(O)cc2)NC(=O)C(Cc2c(Br)[nH]c3ccccc23)N(C)C(=O)C(C)NC(=O)C(C)C1 (stereo not given)	-11	/	-2	/	/	81*
CC1(C(=O)O)CC12c1ccccc1-c1ccccc12 (stereo not given)	4	-1	74*	/	/	0
CN(C)CCCN=Cc1c(O)n(CCc2ccccc2)c(=O)[nH]c1=O	/	/	0	-3	2	-7
CC(C)NCC(O)c1ccc(C2CCCC2)cc1 (stereo not given)	25	-1	0	/	/	4
CC(C)c1oc(=O)cc2c1[C@@H](O)[C@H]1OC(=O)[C@@]3(C)C[C@@H](O)[C@@H](O)[C@@]2(C)C13 (stereo not given in full)	-26	-62	17	96*	-4	64*
CC(C)c1oc(=O)cc2c1[C@@H](O)[C@H]1OC(=O)[C@@]3(C)CC[C@@H](O)[C@@]2(C)C13 (stereo not given in full)	-24	-55	0	53	28	60
COc1ccc(OC)c(NP(=O)(Oc2ccc(Cl)cc2)Oc2ccc(Cl)cc2)c1	-1	4	10	/	/	0
CCOc1ccc(-n2c(CC)nc3ccccc3c2=O)cc1	-2	-9	4	131*	-5	9
CCCCCn1c(=O)c(C(=O)Nc2ccccc2C)c(O)c2ccccc21	9	8	-4	-12	51*	-10
O=C1C2CCCN2C(c2cccnc2)N1c1nccs1 (stereo not given)	/	1	1	155*	-3	-4
CC1CCN(C(CC(=O)c2ccccc2)C(=O)c2ccccc2)CC1 (stereo not given)	51*	2	-12	0	24	3
Cc1ccccc1-n1c(C)nc2ccccc2c1=O	-14	-2	-4	/	/	3
C#CCNc1ccncc1S(=O)(=O)NC(=O)NC(C)C	/	2	2	128*	0	-2
CCOP(=O)(OCC)C(O)c1ccccc1 (stereo not given)	0	-4	2	-2	-1	4
COC(=O)[C@H]1[C@H](CO)[C@H]2Cn3c(ccc(-c4cccnc4)c3=O)[C@@H]1N2S(=O)(=O)c1ccccc1C	/	/	/	8	-4	/
COc1ccc(C(=O)C2CCCN(C3CSCCSC3)C2)c(OC)c1 (stereo not given)	-2	-4	-12	3	5	3
CCCCCn1c(=O)c(C(=O)Nc2cnccn2)c(O)c2ccccc21	2	-65	30	-158	-22	66*
CNc1ccc2oc(C[C@H]3O[C@@]4(CC[C@H]3C)O[C@H]([C@H](C)C(=O)c3ccc[nH]3)[C@H](C)C[C@H]4C)nc2c1C(=O)O	-22	-101	70*	-263	-59	102*
CC(=Nc1ccc2c(c1)CCC2)c1c(O)n(C)c(=O)n(C)c1=O	/	3	6	-11	-4	-3
COC(=O)c1cccc(N=Cc2c(O)n(Cc3ccc(F)cc3)c(=O)[nH]c2=O)c1	-3	/	/	/	/	/
CC(=NCc1ccco1)c1c(O)n(Cc2ccccc2)c(=O)[nH]c1=O	/	3	-8	15	-1	0
COC(=O)C1=C(C(=O)OC)SC2(S1)C(C(=O)OC)=C(C(=O)OC)Sc1c2ssc1=O	-4	-101	-20	/	/	101*
COc1cccc(CNCCc2ccc3c(c2)OCO3)c1OC	1	/	4	12	0	-10
O=P(Nc1ccccc1)(Nc1ccccc1)Oc1cccc(Cl)c1	/	-1	0	97*	-7	-4
SMILES	Wnt bcat act	MITF TRPM1 HTS	EBV LMP1 NFkB	Statin myotox sup	esBAF inh	TRPM1 prom inh
COc1ccc(C2(c3cccc(O)c3OC)CCN(C(C)=O)CC2)cc1O	15	-5	6	1	-7	4
C[C@H]1C/C=C/[C@H]2[C@H](O)[C@H](C)[C@@](C)(O)[C@H]3[C@H](Cc4ccccc4)NC(=O)[C@]32[C@H](O)/C=C/[C@](C)(O)C1	/	/	/	-24	-4	/
O=P(Nc1ccccc1)(Nc1ccccc1)Oc1ccccc1	-5	6	0	/	/	-5
Clc1ccc(CN2CCNCC2)cc1	-2	-8	6	11	-4	9
CCOc1ccc(C2CC(c3c(O)n(C)c(=O)n(C)c3=O)=NN2)cc1 (stereo not given)	30*	/	14	/	/	0
CN1C2CCC1C(COC(=O)c1ccccc1)C(O)C2 (stereo not given)	-1	-4	6	9	-6	3
COC1C(O)C(C)OC(OC2C(Oc3cccc4c(O)c5c(=O)oc6ccc(C)c7c(=O)oc(c34)c5c67)OC(C)C(O)C2O)C1O (stereo not given)	6	-48	-61	-109	-83	50
Cn1c(O)c(C2=NNC(c3ccc(Cl)cc3)C2)c(=O)n(C)c1=O (stereo not given)	-1	/	1	/	/	7
CN1CCC2(CC1)c1ccccc1-c1ccccc12	2	43	4	-5	-6	-43
CN(C)CCCN=Cc1c(O)n(CCc2ccc(F)cc2)c(=O)[nH]c1=O	38*	/	-9	-5	-1	4
CCN(CC)C(=O)c1ccc(NC(=O)c2cccc(C(F)(F)F)c2)cc1	-3	13	-3	0	14	-15
CCN(CCCl)c1cc(CN(C)C)cc(NC(=O)c2ccc(C(=O)Nc3cc(CN(C)C)cc(N(CC)CCCl)c3)cc2)c1	-11	-98	87*	-187	-85	98*
C[C@H](CO)N1C[C@H](C)[C@@H](CN(C)C(=O)Oc2ccc3ccccc3c2)OCc2cnnn2CCCC1=O	-2	/	-1	-2	3	/
COC(=O)C1CN(C#N)N(c2ccc(Cl)cc2)C12c1ccccc1-c1ccccc12 (stereo not given)	/	-97	37	/	/	98*
O=C1NC(=O)C2(CCCc3ccc(N(CCCl)CCCl)cc32)N1 (stereo not given)	-4	-13	38	4	-14	12
O=C1NC(=O)N(Cc2ccccc2)C(=O)/C1=C\C=C\c1ccco1	2	-96	-38	5	0	96*
O=C1NC(=O)N(Cc2ccco2)C(=O)/C1=C/C=C/c1ccco1	4	-94	-36	/	/	95*
CCCCCCCn1c(=O)c(C(=O)Nc2cnccn2)c(O)c2ccccc21	8	/	34	/	/	55
